# Data as given in PubChem BioAssay (Tox21).
# Several values for one entry are separate records, joined by “and”; a condition that tells them apart may be missing. Equal entries are not always repeated. Results filed as inconclusive are left out. A number with no mark means an inactive call. Activity calls are given as the source filed them. Calls follow the shape of the dose curve; as a rule, active = well fitted activation curve with a large enough effect in the repeat runs; inconclusive = weak or mixed curves; inactive = flat fitted curve, though single readings scatter.
# Experiment: A CellTox Green Cytotoxicity Assay to monitor cytotoxicity in HEK293 cells - 8 hour (AID 1224884); also: nearly all actives have a fitted effect of over 35% in size
# Settings: CellTox Green fluorescence; series mostly up to 76.8 µM; cytotoxicity increase: at the top concentration
# Source text: National Center for Advancing Translational Sciences [NCATS]
# NIH Chemical Genomics Center [NCGC]
# U.S. Environmental Protection Agency [EPA]
# National Institutes of Environmental Health Sciences [NIEHS]
# National Toxicology Program [NTP]
# Cell-based models are critical for drug discovery. Determining the natural cytotoxic effects resulting from test compounds is an essential research activity. A CellTox Green Cytotoxicity Assay to monitor cytotoxicity in real time of continues cell culture during 40 hours of the compound treatment was used to screen Tox21 10K library compounds in Hek293 cells. CellTox Green Cytotoxicity Assay is a nonlytic, homogeneous, biofluorescent method to measure cytotoxicity in cell culture after experimental manipulation. The assay system uses a proprietary asymmetric cyanine dye that is excluded from viable cells but preferentially stains the dead cell's DNA. […] Viable cells produce no appreciable increases in fluorescence. Therefore, the fluorescence signal produced by the binding interaction with dead cell DNA is proportional to cytotoxicity.
# The mixture of Hek293 cell suspension and reagents were dispensed at 600cells/6 ul/well in 1536-well tissue culture treated black solid bottom plates using a Multidrop dispenser. After the assay plates were incubated at a 37 C/5% CO2 incubator for 5 hours, 23 nL of compounds dissolved in DMSO, positive and negative controls was transferred to the assay plate by a pintool work station. The plates were incubated at 37 C for 40 hours. The fluorescence intensity were measured at 0h, 8h, 16h, 24h, 32h and 40h time points using ViewLux plate reader during compound treatment.
# % is scaled to controls: 0 for no effect and ±100 for the full control effect; potency is read from the fitted curve at half-maximal effect.
Structure (SMILES),cytotoxicity increase,Potency
c1ccc2c(c1)[nH]c1cnccc12,3.47%,–
CCC(C)c1cc(C(C)(C)C)cc(-n2nc3ccccc3n2)c1O (stereo not given),8.84% [at 35.3 µM],–
CCOC(=O)OC1=C(c2cc(C)ccc2C)C(=O)NC12CCC(OC)CC2 (stereo not given),-4.11%,–
Clc1ccc(C(c2ccc(Cl)cc2)C(Cl)(Cl)Cl)cc1,–,inactive
Oc1cccc(-c2ccccc2)c1,1.04%,–
CC(=O)[O-].[Tl+],-0.81%,–
Cc1cc(Cl)ccc1O[C@H](C)C(=O)O,-13.8%,–
CCCN(CC)CC1COC2(CCC(C(C)(C)C)CC2)O1 (stereo not given),7.24%,–
O=C(O)c1cc[c]([Hg][Cl])cc1,9.66%,–
C=CC(=O)OCC(COC(=O)C=C)(COC(=O)C=C)COC(=O)C=C,-1.28%,–
CCCCCCCCCBr,-0.702%,–
CC(C)CCCCCOC(=O)c1ccccc1C(=O)OCCCCCC(C)C,-0.378%,–
Oc1cc(Cl)c(Cl)c(Cl)c1,15.3%,–
CC(C)(C)OO,-11.7%,–
CC(C)(C)C(O)/C(=C\c1ccc(Cl)cc1Cl)n1cncn1 (stereo not given),13.8%,–
ClCc1ccccc1CCl,8.9%,–
NC(=O)CCl,-3.03%,–
Oc1ccccc1Br,-0.633%,–
CNC(C)Cc1ccc2c(c1)OCO2 (stereo not given),7.87%,–
COP(=O)(OC)SCn1c(=O)oc2cc(Cl)cnc21,7.61%,–

Structure (SMILES),cytotoxicity increase,Potency
CC(C)Oc1cccc(NC(=O)c2ccccc2C(F)(F)F)c1,–,43.6 µM (active)
ClC1=C(Cl)C2(Cl)C3C(Cl)C=CC3C1(Cl)C2(Cl)Cl (stereo not given),–,55.2 µM (active) and 49 µM (active)
CC1(C)[C@H](C(=O)O[C@H](C#N)c2cccc(Oc3ccccc3)c2)[C@@H]1/C=C(\Cl)C(F)(F)F,-24.3%,–
Clc1ccc(CCC(Cn2ccnc2)Sc2c(Cl)cccc2Cl)cc1 (stereo not given),14.1% [at 35.3 µM],–
FC(Cl)(Cl)Cl,-4.07%,–
CCCCCCCCCCCCCCCC[N+](C)(C)C,–,21.1 µM (active) and 49 µM (active)
Clc1ccc(Oc2ccccc2)cc1,-3.39%,–
Clc1ccc(CSC(Cn2ccnc2)c2ccc(Cl)cc2Cl)cc1 (stereo not given),11.4% [at 35.3 µM],–
O=C(CCCN1CCC2(CC1)C(=O)NCN2c1ccccc1)c1ccc(F)cc1,-8.61% [at 35.3 µM],–
CCOP(=S)(OCC)SCCS(=O)(=O)CC,-10.7%,–
O=[N+]([O-])c1cc(C(F)(F)F)c(Cl)c([N+](=O)[O-])c1Cl,11.8%,–
Cc1cc(C(F)(C(F)(F)F)C(F)(F)F)ccc1NC(=O)c1cccc(I)c1C(=O)NC(C)(C)CS(C)(=O)=O,-11.1% [at 35.3 µM],–
N#CNC#N,2.13%,–
C[C@H]1CC[C@@H]2[C@@H](C)[C@H]3[C@H](C[C@H]4[C@@H]5CC=C6CC(O[C@@H]7O[C@H](CO)[C@H](O)[C@H](O[C@@H]8O[C@H](CO)[C@@H](O)[C@H](O)[C@H]8O)[C@H]7O[C@H]7O[C@@H](C)[C@H](O)[C@@H](O)[C@H]7O)CC[C@]6(C)[C@H]5CC[C@]34C)N2C1 (stereo not given in full),–,12.7 µM (active)
CS(=O)(=O)c1ccc(C(=O)C2C(=O)CCCC2=O)c([N+](=O)[O-])c1,–,44.4 µM (active)
Nc1ccc(Sc2ccc(N)cc2)cc1,-8.47%,–
CC(=O)c1cc(C(C)(C)C)cc2c1CCC2(C)C,17.7%,–
BrCBr,0.143%,–
COc1cccc(C(=O)CCN[C@@H](C)[C@H](O)c2ccccc2)c1,11.6% [at 35.3 µM],–
CC(=O)C(Cl)(Cl)Cl,-14.2%,–
